SMILES strings stand for the structures. This is part of a sample that, as a whole, favours compounds with a hit. Of some 83,000 tested, about 20% had one in any assay.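 Step 1: grow cells in 96-well plates. Step 2: add test compound at a single concentration. Step 3: incubate 48 h. Step 4: record percent growth.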 The source made the active and inactive calls. The calls were made as follows: active = growth percent below 10; inactive = the rest.

The test concerns HS 578T breast. As to the kind of experiment: NCI-60 one-dose screen, 48 h (100 = growth as untreated, 0 = no growth, -100 = all killed). The settings on record: 10 µM unless noted.
With `CSc1nc(N)n2nccc2n1`, the growth is 105% (inactive).

Consider `Cc1nnc(-c2cc3c(ccc4ccccc43)oc2=O)c2cn(-c3ccc(Cl)cc3)nc12`, for which the growth was 93.8% (inactive).

Turning to `COc1ccc(CNCCCN2C(=O)c3ccc4c5c(ccc(c35)C2=O)C(=O)N(CCCNCc2ccc(OC)c(OC)c2OC)C4=O)c(OC)c1OC`, the growth is -38.2% (active).

As to `CCCCCCCCCCCCOC(=N)N(C)C`, the growth is 97.1% (inactive).

On to `COCC(=O)NNc1[nH]c(-c2ccc(OC)cc2)cc1C#N`, for which the growth is 104% (inactive).

As to `c1cc(C2CCCCC2)ccc1OCCCCCCN1CCNCC1`, the growth was 51.9% (inactive).

For `O=C(CCCC(=O)Nc1ccc(Cn2nnc3cc(Cl)c(Cl)cc32)cc1)Nc1ccc(CN2N=NC3C=C(Cl)C(Cl)=CC32)cc1` (centres undefined), the growth was 91.5% (inactive).

In the case of `COc1cc(N)c2nccc(C)c2c1OC`, the growth is 104% (inactive).

With `COc1ccc(Cn2cc3c(c2)-c2oncc2CC3)cc1OC`, the growth is 2.04% (active).

With `Brc1c(-c2ccncc2)nc2n1CCS2`, the growth was 117% (inactive).

Take `CCc1c(C)c2ccc(OCC(=O)N=Nc3c(O)[nH]c4ccccc34)c(C)c2oc1=O`: the growth was -5.77% (active).

As for `Nc1ccc(N=Nc2ccccc2)c2cc(S(=O)(=O)O)ccc12`, the growth was 104% (inactive).

As for `CC(C)CSc1nc(-c2ccc(F)cc2)c(C#N)c(N2CCCCC2)n1`, the growth was 99.4% (inactive).

With `Cc1ccc2c(O)c(O)cc(NC(C)CCCN)c2n1` (centres undefined), the growth was 80.8% (inactive).

Regarding `CCn1cnc(C[C@H](NC(=O)[C@@H](NC(=O)Nc2cc(C(F)(F)F)cc(C(F)(F)F)c2)C(C)(C)C)C(=O)OC)c1`, the growth was -2.17% [100 µM] (active).

For `CC(C)OCC1CO1` (centres undefined), the growth was 104% (inactive).

Consider `COc1ccc(-c2nnc(SCC(=O)Nc3ccc(C(=O)/C=C/c4cc(OC)c(OC)c(OC)c4)cc3)n2-c2ccccc2)cc1OC`, for which the growth was 4.23% [100 µM] (active).

Turning to `[N-]=[N+]=Nc1ncc(-c2ccc(C(F)(F)F)cc2)c(NC2CCCCCC2)n1`, the growth was 52.3% [100 µM] (inactive).

As to `CC(C)(C)c1cc(C[P+](c2ccc(Cl)cc2)(c2ccc(Cl)cc2)c2ccc(Cl)cc2)cc(C(C)(C)C)c1O`, the growth is 105% (inactive).

`O=C(OCC1CC2(Cl)C(Cl)=C(Cl)C1(Cl)C2(Cl)Cl)C1C(C(=O)OCC2CC3(Cl)C(Cl)=C(Cl)C2(Cl)C3(Cl)Cl)C2(Cl)C(Cl)=C(Cl)C1(Cl)C2(Cl)Cl` (centres undefined): the growth is 117% (inactive).

`O=S(=O)(Cc1cccc2c(CS(=O)(=O)c3ccc(Cl)cc3)cccc12)c1ccc(Cl)cc1`: the growth is 70.8% (inactive).

For the molecule `O=C(/C=C1\C(=O)N(Cc2ccccc2)c2ccccc21)c1ccc(OCCN2CCCCC2)cc1`, the growth was 77.7% (inactive).

On to `CC(C)(C)C(=O)CCCCCCCC/C=C/CCCC(O)c1ccco1` (centres undefined), for which the growth was 106% (inactive).

For the molecule `CC(=O)CCS(=O)c1ccccc1` (centres undefined), the growth was 98.4% (inactive).

As to `O=P(OCCCl)(OCCCl)C(O)c1ccccc1Cl` (centres undefined), the growth was 106% (inactive).

Turning to `CC1(C)C(O)NC(Cl)=C(C#N)C1(C#N)C#N` (centres undefined), the growth is 114% (inactive).

Turning to `COc1ccc(C(O)(c2ccccc2)C(C(=O)O)c2ccccc2)cc1` (centres undefined), the growth was 114% (inactive).

Turning to `O=C(O)CC1Cc2ccccc2C1C(=O)O` (centres undefined), the growth is 104% (inactive).

For `O=c1[nH]c(=S)[nH]c(O)c1/C=C1\C=Nc2ccccc21`, the growth was 71.7% (inactive).

Turning to `O=C1NCCN1/N=C/c1c(Cl)nc2n1CCS2`, the growth was 139% (inactive).

On to `CCCC(=O)Nc1ccccc1C(=O)O`, for which the growth was 102% (inactive).

Turning to `CC(C)OC(=O)Nn1cnc2ccccc21`, the growth was 114% (inactive).

For `O=C(NC1CCN(Cc2ccccc2)CC1)c1cc(-c2cccnc2)nc2ccc(Cl)cc12`, the growth is 83.4% (inactive).

Regarding `O=S(=O)(O)c1ccc2c(c1)Sc1cc(S(=O)(=O)O)ccc1O2`, the growth was 110% (inactive).

On to `CCCCCc1ccnc(CC(=O)c2ccc(OC)cc2)c1`, for which the growth is 107% (inactive).

With `COc1ccc(-c2nc(SCC(C)C)nc(Nc3ccc([N+](=O)[O-])cc3)c2C#N)cc1`, the growth is 90.4% (inactive).

Take `COc1cc2ncnc(Nc3ccc4c(cnn4C(=O)Nc4ccccc4)c3)c2cc1OC`: the growth was 102% (inactive).

For `CCCCCSc1ccc2nc(NC(=O)OCC)sc2c1`, the growth was 14.1% (inactive).

For `COc1ccc(C2=C/C(=C\c3ccc(Cl)cc3)C(=O)NN2C(=S)NN)cc1`, the growth was 96.6% (inactive).

Source of the values: PubChem BioAssay (NCI).
